Inconclusive results are not listed. Active and inactive are the calls of the source. Rule for the calls: active = hit-call score of the fitted dose curve at least 0.9, where 1 is the maximum; inconclusive = response in the unintended direction; inactive = score below 0.9.
Assay: ACEA_ER_AUC_viability: ACEA Biosciences xCELLigence Real-Time Cell Analysis on Estrogen Receptor Agonism for Viability (AID 2283782);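 note: continuous compound exposure with impedance area under curve over 80 h; hit means loss of impedance signal meaning reduced cell growth or viability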
Method in brief: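 T-47D human breast cells in phenol red-free RPMI1640 with 10% charcoal-stripped FBS were dosed with an 8-point 1:4 dilution series from 100 uM top final concentration, in duplicate. Impedance-based growth was followed for 80 h; AUC analysed versus DMSO.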
For `C[Si]1(C)N[Si](C)(C)N[Si](C)(C)N1`, the outcome was “inactive”.
For `OCCCO`, the outcome was “inactive”.
For `CCCCCC#CC(=O)OC`, the AC50 was 50 µM (active).
In the case of `[Cu+]`, the outcome is reported as “inactive”.
For `C=C(C)C(=O)OCCC[Si](OC)(OC)OC`, the outcome was “inactive”.
With `CC(=O)c1cccnc1` the outcome was “inactive”.
With `CC(CO)(CO)[N+](=O)[O-]` the outcome was “inactive”.
With `O=S1(=O)CC(Cl)(Cl)C(Cl)(Cl)C1` the AC50 was 1.42 µM (active).
With `CCCCOC(=O)C(C)OC(=O)CCC` (configuration not stated) the outcome was “inactive”.
For `CC1=CC[C@@H](C(C)(C)O)CC1`, the outcome was “inactive”.
With `CCCCCCC(O)CCOC(C)=O` (configuration not stated) the outcome was “inactive”.
For `Cc1ccc(C(C)(C)O)cc1`, the outcome was “inactive”.
For `Brc1cc(Br)cc(Br)c1`, the outcome was “inactive”.
In the case of `C=CC(C)(CCC=C(C)C)OC(=O)CC` (configuration not stated), the AC50 is reported as 50 µM (active).
With `ClCCOCCOCCCl` the outcome was “inactive”.
For `Cc1cc(N)n(-c2ccccc2)n1`, the outcome was “inactive”.
With `CC/C=C/CCCCCCCCCCOC(C)=O` the outcome was “inactive”.
With `CC(=O)CCc1ccc(O)cc1` the outcome was “inactive”.
In the case of `CC(C)(O)CCc1ccccc1`, the outcome is reported as “inactive”.
In the case of `CC(C)=CCCC(C)=CC(=O)O`, the outcome is reported as “inactive”.
In the case of `CCCC1CCC(=O)CC1`, the outcome is reported as “inactive”.
With `c1ccc(Sc2ccccc2)cc1` the AC50 was 83.4 µM (active).
In the case of `CC(C)Cc1ccc(C(C)C(=O)O)cc1` (configuration not stated), the outcome is reported as “inactive”.
For `CC/C=C\CCCCO`, the AC50 was 50 µM (active).
With `O=C(Nc1cccc(Cl)c1)OCC#CCCl` the AC50 was 56.3 µM (active).
For `NCCCOCCOCCOCCCN`, the AC50 was 86.7 µM (active).
For `O=C(O)c1cc2ccccc2cc1O`, the outcome was “inactive”.
With `CC(C)COC(=O)c1ccccc1` the outcome was “inactive”.
In the case of `CC(=O)CCC=C(C)CCC=C(C)C`, the AC50 is reported as 63.6 µM (active).
For `CC(=O)CCC(=O)O`, the outcome was “inactive”.
For `CCCCCCCCCCCCOC(C)=O`, the outcome was “inactive”.
With `CC1=CC(C)C(C=O)C(C)C1` (configuration not stated) (tested in a mixture with another compound) the AC50 was 50 µM (active).
In the case of `CC(C)C(=O)OCC=Cc1ccccc1`, the outcome is reported as “inactive”.
In the case of `C=C(C)C(=O)OCCOCCOC(=O)C(=C)C`, the AC50 is reported as 21.2 µM (active).
With `Cc1cc(O)c(C)c(C)c1O` the AC50 was 76.1 µM (active).
With `NC(N)=NC(N)=NCCc1ccccc1` the outcome was “inactive”.
In the case of `CC(C)CCCC(C)(C)O`, the outcome is reported as “inactive”.

From PubChem BioAssay (EPA / NIEHS)
